The values below come from PubChem BioAssay (Tox21).

Several values for one entry are separate records, joined by “and”; a condition that tells them apart may be missing. Equal values may be shown once. Inconclusive results are not listed. More than one record can exist for a structure, and the calls need not agree. Activity calls are given as the source filed them. The call rests on the fitted dose curve; in most records, active means well fitted curve in the direction sought with a large enough effect in the repeat runs; inconclusive means weak or mixed curves; inactive means no such curve, though single readings can be large; an effect the other way counts as inactive or inconclusive.

Assay [1] in a line: A CellTox Green Cytotoxicity Assay to monitor cytotoxicity in HEK293 cells - 40 hour (AID 1224871). Further: nearly all actives have a fitted effect of over 45% in size. Further: potency means the concentration at half of the fitted maximal effect. The essentials: (§1)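 HEK293 cells premixed with CellTox Green dye were seeded at 600 cells/well and left 5 h at 37 C/5% CO2 before pin transfer of 23 nL compound in DMSO. Fluorescence from dye bound to dead-cell DNA was read during 40 h treatment.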
Assay [2] in a line: qHTS RealTime-Glo MT Cell Viability Assay in HEK293 cells - 16 hour (AID 1224872). Further: nearly all actives have a fitted effect of over 50% in size. Further: potency means the concentration at half of the fitted maximal effect. Put shortly: (§2)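 Homogeneous bioluminescent viability format in HEK293 cells (600 cells/well). Following 5 h at 37 C/5% CO2, 23 nL compound was pintooled; the signal was measured repeatedly during 40 h incubation.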
Background: In qHTS, concentration-response curves come from the screen itself.

The nature of assay [3]: qHTS RealTime-Glo MT Cell Viability Assay in HepG2 cells - 8 hour (AID 1224873). Further: nearly all actives have a fitted effect of over 55% in size. Further: potency means the concentration at half of the fitted maximal effect. Put shortly: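 HepG2 cells (600/well) mixed with RealTime-Glo MT reagent, settled 5 h at 37 C/5% CO2 before compound addition. Nonlytic NanoLuc luminescence from viable-cell prosubstrate reduction read repeatedly during 40 h treatment at 37 C.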
Assay [4] is described as follows: qHTS RealTime-Glo MT Cell Viability Assay in HEK293 cells - 40 hour (AID 1224874). Further: nearly all actives have a fitted effect of over 50% in size. Further: potency means the concentration at half of the fitted maximal effect. As to conditions: RealTime-Glo luminescence; max response: stronger effect = lower value. Put shortly: (§3)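 HEK293 cells mixed with RealTime-Glo reagents (NanoLuc plus cell-permeant prosubstrate) at 600 cells/well, preincubated 5 h at 37 C/5% CO2, then given 23 nL compound in DMSO. Nonlytic luminescence from viable cells was read at 0, 8, 16, 24, 32 and 40 h.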

A short description of assay [5]: A CellTox Green Cytotoxicity Assay to monitor cytotoxicity in HEK293 cells - 24 hour (AID 1224875). Further: series mostly up to about 77 µM; nearly all actives have a fitted effect of over 45% in size. Put shortly: as §1
Assay [6] is described as follows: A CellTox Green Cytotoxicity Assay to monitor cytotoxicity in HepG2 cells - 16 hour (AID 1224876). Further: nearly all actives have a fitted effect of over 45% in size. Further: potency means the concentration at half of the fitted maximal effect. Put shortly:
(§4)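 HepG2 cells were seeded together with the CellTox Green dye at 600 cells/well, left 5 h at 37 C/5% CO2, then given compounds in DMSO. Fluorescence from dye bound to dead-cell DNA was read repeatedly over 40 h of treatment at 37 C.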

Assay [7] in a line: A CellTox Green Cytotoxicity Assay to monitor cytotoxicity in HepG2 cells - 24 hour (AID 1224878). Further: nearly all actives have a fitted effect of over 45% in size. Further: potency means the concentration at half of the fitted maximal effect. Put shortly: as §4
A short description of assay [8]: A CellTox Green Cytotoxicity Assay to monitor cytotoxicity in HepG2 cells - 40 hour (AID 1224879). Further: nearly all actives have a fitted effect of over 40% in size. The essentials: as §4
A short description of assay [9]: qHTS RealTime-Glo MT Cell Viability Assay in HEK293 cells - 0 hour (AID 1224880). Put shortly: as §3
Assay [10] can be described thus: A CellTox Green Cytotoxicity Assay to monitor cytotoxicity in HEK293 cells - 32 hour (AID 1224881). Further: nearly all actives have a fitted effect of over 40% in size. Further: potency means the concentration at half of the fitted maximal effect. The essentials: as §1
Assay [11] can be described thus: A CellTox Green Cytotoxicity Assay to monitor cytotoxicity in HepG2 cells - 0 hour (AID 1224882). Further: nearly all actives have a fitted effect of over 35% in size. Put shortly: as §4
Assay [12] in a line: A CellTox Green Cytotoxicity Assay to monitor cytotoxicity in HepG2 cells - 32 hour (AID 1224883). Further: nearly all actives have a fitted effect of over 50% in size. Further: potency means the concentration at half of the fitted maximal effect. Put shortly: as §4
Assay [13] in a line: A CellTox Green Cytotoxicity Assay to monitor cytotoxicity in HEK293 cells - 8 hour (AID 1224884). Further: nearly all actives have a fitted effect of over 35% in size. Put shortly: as §1
Assay [14] is described as follows: qHTS RealTime-Glo MT Cell Viability Assay in HepG2 cells - 16 hour (AID 1224885). Further: nearly all actives have a fitted effect of over 50% in size. Further: potency means the concentration at half of the fitted maximal effect. Put shortly:
(§5)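 Cell number in HepG2 cultures estimated from NanoLuc luminescence generated by metabolic reduction of a prosubstrate by living cells. The homogeneous, nonlytic format allowed repeated reads at 0, 8, 16, 24, 32 and 40 h of compound exposure.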

A short description of assay [15]: qHTS RealTime-Glo MT Cell Viability Assay in HEK293 cells - 24 hour (AID 1224886). Further: nearly all actives have a fitted effect of over 50% in size. Further: potency means the concentration at half of the fitted maximal effect. The essentials: as §2
Assay [16] can be described thus: qHTS RealTime-Glo MT Cell Viability Assay in HEK293 cells - 8 hour (AID 1224887). Further: nearly all actives have a fitted effect of over 50% in size. Further: potency means the concentration at half of the fitted maximal effect. Put shortly:
as §3

Assay [17] can be described thus: A CellTox Green Cytotoxicity Assay to monitor cytotoxicity in HEK293 cells - 16 hour (AID 1224888). Further: nearly all actives have a fitted effect of over 35% in size. The essentials:
as §1

A short description of assay [18]: qHTS RealTime-Glo MT Cell Viability Assay in HepG2 cells - 0 hour (AID 1224889). Further: nearly all actives have a fitted effect of over 50% in size. Further: potency means the concentration at half of the fitted maximal effect. The essentials: as §5
A short description of assay [19]: A CellTox Green Cytotoxicity Assay to monitor cytotoxicity in HepG2 cells - 8 hour (AID 1224890). Further: nearly all actives have a fitted effect of over 45% in size. Further: potency means the concentration at half of the fitted maximal effect. The essentials: as §4
Assay [20] can be described thus: qHTS RealTime-Glo MT Cell Viability Assay in HepG2 cells - 32 hour (AID 1224877). Further: nearly all actives have a fitted effect of over 55% in size. The essentials: as §5
On the % scale 0 is the no-effect control and ±100 the full control effect.

On to `CC1(C)OC(=O)NC1=O`, for which the Potency result in assay [1], in [2], in assay [3], in assay [5], in [6] and in assay [7] was “inactive” in each case. In addition, the Potency result in assay [8], in assay [9], in [10], in [11], in [12] and in assay [13] was “inactive” each time. Further, the Potency entry in assay [14], in assay [15], in assay [16], in [17], in [18] and in [19] was “inactive” each time. Besides, the max response in assay [4] is -4.09% (inactive) and 7.44% (inactive).
With `Cc1ccc(C(C)(C)C)cc1`, the Potency result in [1], in assay [2], in assay [3], in assay [5], in assay [6] and in assay [7] was “inactive” throughout. For the same compound, the Potency result in [8], in [10], in [11], in assay [12], in assay [13] and in assay [14] was “inactive” throughout. In addition, the Potency entry in assay [16], in [17], in [18] and in assay [19] was “inactive” each time. Moreover, the max response in assay [4] is 0.538% (inactive).
Take `OC[C@H]1O[C@@H]2O[C@H]3[C@H](O)[C@@H](O)[C@@H](O[C@H]4[C@H](O)[C@@H](O)[C@@H](O[C@H]5[C@H](O)[C@@H](O)[C@@H](O[C@H]6[C@H](O)[C@@H](O)[C@@H](O[C@H]7[C@H](O)[C@@H](O)[C@@H](O[C@H]1[C@H](O)[C@H]2O)O[C@@H]7CO)O[C@@H]6CO)O[C@@H]5CO)O[C@@H]4CO)O[C@@H]3CO`: the Potency result in [1], in [2], in assay [3], in [5], in assay [6] and in assay [7] was “inactive” throughout. The Potency entry in assay [8], in assay [9], in [10], in assay [11], in assay [12] and in [13] was “inactive” each time. Moreover, the Potency result in [14], in assay [15], in assay [16], in assay [17], in [18] and in assay [19] was “inactive” throughout. In addition, the max response in assay [4] is -4.99% (inactive) and 23.3% (inactive).
On to `C[C@]12C=CC(=O)C=C1CC[C@H]1[C@@H]3C[C@@H](O)[C@](O)(C(=O)CO)[C@@]3(C)C[C@H](O)[C@@]12F`, for which the Potency entry in assay [1], in assay [2], in assay [3], in assay [5], in assay [6] and in assay [7] was “inactive” throughout. The Potency entry in assay [8], in assay [9], in [10], in assay [11], in assay [12] and in [13] was “inactive” throughout. For the same compound, the Potency result in assay [14], in assay [16], in assay [17] and in assay [19] was “inactive” throughout. Besides, the max response in assay [4] is 1.25% (inactive) and 4.53% (inactive). Also, the Potency in assay [18] was 21.9 µM (active).
For `CC(=O)[C@H]1CC[C@H]2[C@@H]3CC=C4C[C@@H](O)CC[C@]4(C)[C@H]3CC[C@]12C`, the Potency result in assay [1], in assay [2], in assay [3], in [5], in assay [6] and in [7] was “inactive” each time. For the same compound, the Potency result in assay [10], in [11], in [12], in assay [13], in assay [14] and in [15] was “inactive” each time. Besides, the Potency entry in assay [16], in assay [17], in assay [18] and in assay [19] was “inactive” throughout. The max response in assay [4] is -23.7% (inactive).
Consider `O=C1CCc2ccccc2O1`, for which the Potency entry in assay [1], in [2], in assay [3], in assay [6], in assay [7] and in assay [8] was “inactive” each time. Further, the Potency entry in [11], in [12], in assay [13], in assay [14], in assay [15] and in [16] was “inactive” each time. For the same compound, the Potency result in [17], in [18] and in assay [19] was “inactive” in each case. Also, in assay [4], the max response is 3.8% (inactive) and -0.872% (inactive). The Potency result in assay [10] is “inactive and 21.9 µM (active)”.
Consider `Cc1ccc(C)c(O)c1`, for which the Potency result in assay [1], in assay [3], in [5], in assay [6], in [20] and in [7] was “inactive” each time. Further, the Potency result in assay [8], in [9], in assay [10], in [11], in [12] and in assay [13] was “inactive” in each case. For the same compound, the Potency entry in assay [14], in assay [15], in assay [16], in assay [17], in assay [18] and in [19] was “inactive” throughout. The max response in assay [4] is 1.95% (inactive) and 4.96% (inactive).
`O=C(CCCN1CCC(O)(c2ccc(Cl)cc2)CC1)c1ccc(F)cc1`: the Potency is 49 µM (active) and inactive in [1]; 13.8 µM (active) and 5.35 µM (active) in [2]; 49 µM (active) and inactive in [3]; 21.9 µM (active) and 8.49 µM (active) in [4]; 43.6 µM (active) and inactive in assay [6]; 24.5 µM (active) in assay [7]. In addition, the Potency in assay [10] is 49 µM (active) and inactive; in [12], 21.9 µM (active); in [14], 49 µM (active) and inactive; in assay [15] it was 13.8 µM (active) and 8.49 µM (active); in [16] it was 13.8 µM (active) and 9.52 µM (active); in assay [19], 49 µM (active) and inactive. In addition, the Potency result in assay [9], in assay [11], in assay [13] and in [18] was “inactive” in each case.
With `[O-]/[N+](=N\O)c1ccccc1`, the Potency result in assay [1], in assay [2], in [3], in assay [5], in assay [6] and in assay [7] was “inactive” in each case. For the same compound, the Potency result in assay [10], in assay [11], in [12], in assay [13], in assay [14] and in [15] was “inactive” each time. Also, the Potency entry in assay [16], in [17], in [18] and in assay [19] was “inactive” throughout. Further, the max response in assay [4] is 2.42% (inactive) and -11.8% (inactive).
On to `O=Cc1ccccc1C=O`, for which the Potency result in assay [1], in assay [2], in [3], in assay [5], in assay [6] and in [9] was “inactive” in each case. Further, the Potency result in assay [10], in assay [11], in assay [13], in assay [14], in [16] and in assay [17] was “inactive” throughout. Further, the Potency result in assay [18] and in [19] was “inactive” throughout. In assay [4], the max response was 0.419% (inactive). Further, the Potency in assay [7] was 24.5 µM (active) and inactive; in assay [12] it was 21.9 µM (active) and inactive.
With `Cc1ccc2c(c1)C(=O)OC2=O`, the Potency result in [1], in assay [3], in [5], in assay [6], in assay [20] and in assay [7] was “inactive” throughout. Besides, the Potency entry in assay [8], in assay [9], in assay [10], in assay [11], in [12] and in assay [13] was “inactive” in each case. In addition, the Potency result in [14], in assay [15], in [16], in [17], in [18] and in assay [19] was “inactive” in each case. Moreover, in [4], the max response was 5.67% (inactive) and 0.571% (inactive).
Consider `CCCCCCOCCOCCO`, for which the Potency entry in [1], in [2], in assay [3], in assay [5], in [6] and in assay [7] was “inactive” in each case. In addition, the Potency result in [8], in assay [9], in assay [10], in assay [11], in assay [12] and in assay [13] was “inactive” in each case. In addition, the Potency result in assay [14], in assay [15], in [16], in assay [17], in [18] and in assay [19] was “inactive” in each case. Further, the max response in assay [4] is 4% (inactive) and -0.302% (inactive).
